Measured values from PubChem BioAssay (NCATS).
Values without a mark were called inactive. Records with an inconclusive call do not appear. Entries that show only a call come without a potency. The source made the active and inactive calls. Unless noted, calls come from the whole dose curve; as a rule, active = well fitted curve in the direction sought with a large enough effect; inconclusive = small, poorly fitted or top-dose-only effect, or another doubt; inactive = no such curve, though single readings can be large; an effect the other way counts as inactive or inconclusive.

What was measured:
[1] = AP1 Signaling Pathway (AID 357; active = well fitted curve in either direction with a large enough effect, not every such curve was filed as active;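 note: ME-180 reporter cells stimulated with EGF at its EC50 level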); settings: ME-180 AP-1-bla reporter, EGF-induced, beta-lactamase ratio, 5 h; at 7.69 µM (top of the series) unless noted
Method in brief: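 Beta-lactamase reporter under AP-1 response element, ME-180 background. Stimulus: EC50 EGF. Compound exposure 5 h, 37 °C. Detection: CCF4, 2.5 h RT, 460/530 nm. Values: AC50 from titration.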

[2] = molecular target: Cytochrome P450 1A2 (Homo sapiens) (UniProt P05177); assay: p450-cyp1a2 (AID 410; calls by dose curve)
Method in brief: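 20nM CYP1A2, 100uM Luciferin-ME (=Km), 100mM KPO4; cpd 10 min RT; +NADPH regen, 60 min RT; stop/detect 20 min; luminescence. Normalized to furafylline 57 uM = full inhibition.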

[3] = NFAT Signaling Pathway (AID 444; active = well fitted curve in either direction with a large enough effect, not every such curve was filed as active;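 note: carbachol stimulus at about its EC50 of 1 µM final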); settings: Jurkat NFAT-bla M1, carbachol, beta-lactamase ratio, 5 h; at 7.69 µM (top of the series) unless noted
Method in brief: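 Jurkat cells with NFAT-driven β-lactamase reporter and co-expressed M1 receptor, stimulated with carbachol (final 1 uM, ~EC50), compound titration, 5 h at 37 °C. CCF4 loaded 1 h at RT; 460/530 nm ratio gave %activity and AC50.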

[4] = Stat Signaling Pathway (AID 446; active = well fitted curve in either direction with a large enough effect, not every such curve was filed as active;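 note: ME-180 cervical cancer cells given 40 pM IL-6 alongside compound; SIE-controlled beta-lactamase reporter measured as 460/530 nm FRET emission ratio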); settings: ME-180 (cervical carcinoma) SIE beta-lactamase reporter, IL-6 stimulated, 5 h; at 7.69 µM (top of the series) unless noted
Method in brief: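 Compound effects on IL-6-induced STAT reporter activity were measured in ME-180 cells. After overnight culture, cells were co-treated with 40 pM IL-6 for 5 hrs before beta-lactamase substrate loading at room temperature.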

[5] = molecular target: Glucocorticoid receptor (Homo sapiens) (UniProt P04150); assay: GR-GFP Redistribution (AID 450;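 active = compounds whose dose series gives a full or clear partial fitted curve of increased nuclear translocation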; note: potency is the fitted concentration of half-maximal effect); settings: U2OS GR-GFP nuclear translocation, laser cytometry, 2 h
[6] = molecular target: Glucocorticoid receptor (Homo sapiens) (UniProt P04150); assay: GR-EFC Redistribution (AID 451; calls by dose curve; note: potency is the fitted concentration of half-maximal effect); settings: CHO-K1 GR-EFC translocation, beta-gal luminescence, 2 h
Method in brief: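 CHO-K1 cells expressing nuclear EA and GR-ED fragments of b-gal; compounds titrated up to 46 uM final, 2 h at 37 C. GR nuclear translocation read as complemented b-gal luminescence after 1 h RT detection.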

[7] = molecular target: Mitogen-activated protein kinase 10 (Mus musculus) (UniProt Q61831); assay: JNK3 AlphaScreen Assay (AID 530; active = well fitted curve in either direction with a large enough effect, not every such curve was filed as active;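 note: kinase came from lysate of stimulated human HepG2 cells; signal reports phosphorylation of biotinylated GST-cJun 1-79 at Ser73 with 10 µM ATP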)
Method in brief: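 HepG2 lysate (IL-1b/TNFa pre-activated) + biotin-GST-cJun 1-79 + anti-pSer73 cJun; cpd titration, 15 min RT; ATP 10 uM start; Tris pH 7.6, MgCl2, DTT, vanadate; beads in EDTA buffer; AlphaScreen.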

[8] = molecular target: 3',5'-cyclic-AMP phosphodiesterase 4B (Homo sapiens) (UniProt Q07343); assay: qHTS Assay for Inhibitors of PDE-IV (AID 607; active = well fitted activation curve with a large enough effect in the main read-out, with a control signal flat, not every such curve was filed as active)
Method in brief: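 ACTOne HEK293 cells carry a modified cAMP-gated CNG channel and express endogenous PDE4; plated 1000 cells/well, compounds up to 22.9 uM final. Membrane-potential dye fluorescence (ex 535/em 590) was read; parental cells received 10 uM forskolin + 100 uM RO 20-1724.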

[9] = molecular target: Guanine nucleotide-binding protein G(i) subunit alpha-1 (Homo sapiens) (UniProt P63096); assay: qHTS Assay for Inhibitors of RGS12 GoLoco Motif Activity (Green Fluorophore) (AID 879);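 note: negative values mean loss of peptide binding seen as reduced polarization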
Method in brief: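 A drop in FITC polarization marked displacement of the FITC-tagged RGS12 GoLoco peptide (10 nM) from Gαi1 (50 nM). Compounds were incubated 10 min at room temperature in Tris pH 7.5 buffer containing 150 mM NaCl, 0.1 mM GDP and 0.05% NP40; unlabeled peptide titration served as control.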

[10] = molecular target: Cytochrome P450 3A4 (Homo sapiens) (UniProt P08684); assay: qHTS Assay for Activators of Cytochrome P450 3A4 (AID 885); note: nearly all actives have a fitted effect of over 65% in size
Method in brief: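 CYP3A4 activity: Luciferin-PPXE O-dealkylation, 25uM substrate, 200mM KPO4, RT throughout. Read-out is luciferase luminescence; higher values reflect activation.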

[11] = qHTS Assay for Identification of Small Molecule Agonists for Thrombopoietin (TPO) Signaling Pathway (AID 917)
Method in brief: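 Human TPO receptor–transfected Ba/F3 cells (murine, IL-3-dependent) in IL-3-deficient medium; compounds plus TPO at EC50, 26 pM final; 24 hrs, 37 C; GpIIb-luciferase luminescence after 10 min RT detection.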

[12] = molecular target: Pyruvate kinase (Leishmania mexicana) (UniProt Q27686); assay: qHTS Validation Assay for Inhibitors of Leishmania Mexicana Pyruvate Kinase (AID 945)
Method in brief: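 Luminescent ATP detection (PKLight) after a 1 h room-temperature reaction of 0.2 nM LmPYK E451W mutant with 0.5 mM PEP and 0.1 mM ADP at pH 7.2. Activity is normalized to DMSO-only control wells.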

[13] = molecular target: Pyruvate kinase PKM (Homo sapiens) (UniProt P14618); assay: qHTS Assay for Activators of Human Muscle Pyruvate Kinase (AID 954; active = well fitted curve in the direction sought with a large enough effect, not every such curve was filed as active)
Method in brief: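 A coupled luminescent readout tracked ATP made from ADP by purified PKM2. Final conditions included 0.1 nM enzyme, PEP and ADP at 0.5 and 0.1 mM, pH 7.2 imidazole buffer with BSA, and a one-hour room-temperature reaction.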

[14] = molecular target: Alpha-galactosidase A (Homo sapiens) (UniProt P06280); assay: Counterscreen for Glucocerebrosidase Inhibitors: qHTS Assay for Human alpha-Galactosidase at pH 4.5 (AID 992)
Method in brief: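 Citrate buffer pH 4.5, Tween-20 0.005%. Enzyme 2 nM, substrate 80 uM, 20 min RT. Stop pH 10. Fluorescence Ex 365/Em 440. AC50 by Hill fit.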

[15] = molecular target: alpha-glucosidase (Oryza sativa, rice) (UniProt Q653V4); assay: Counterscreen for Glucocerebrosidase Inhibitors: qHTS Assay for Rice alpha-Glucosidase at pH 5.0 (AID 997); note: potency is the fitted concentration of half-maximal effect
Method in brief: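 Endpoint fluorogenic assay at pH 5.0: compounds (0.7 nM to 77 uM) titrated against 4 nM rice enzyme and 400 uM 4-MU-alpha-glucoside for 20 min at room temperature; NaOH/glycine stop, read ex 365/em 440 nm, Hill-fitted AC50.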

[16] = molecular target: Cytochrome P450 2C19 (Homo sapiens) (UniProt P33261); assay: qHTS Assay for Inhibitors and Substrates of Cytochrome P450 2C19 (AID 899); note: nearly all actives have a fitted effect of over 60% in size
Method in brief: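 Signal comes from luciferase acting on luciferin released by CYP2C19-mediated hydroxylation of Luciferin-H EGE, 10uM (KM). Assay mix: 5nM enzyme, 50mM KPO4; 60 min at 37C with NADPH regeneration. Data normalized against 57uM ketoconazole.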

[17] = molecular target: Muscarinic acetylcholine receptor M1 (Rattus norvegicus) (UniProt P08482); assay: qHTS Assay for Antagonists of Acetylcholine Muscarinic M1 Receptor: Measurement of IP-One Response (AID 944); note: nearly all actives have a fitted effect of over 75% in size
Method in brief: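 Read-out: HTRF competition between d2-IP1 and Eu-cryptate anti-IP1 antibody, emission 620 and 665 nm. Stimulus was carbachol, EC80 (200 nM), for 30 min in M1-CHO cells (rat receptor), after 10 min compound pre-treatment.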

[18] = molecular target: Muscarinic acetylcholine receptor M1 (Rattus norvegicus) (UniProt P08482); assay: qHTS Assay for Antagonists of Acetylcholine Muscarinic M1 Receptor: Kinetic Measurement of Intracellular Calcium Response (AID 943);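 note: Fluo-4 calcium signal as peak divided by basal fluorescence over 4 min; nearly all actives have a fitted effect of over 75% in size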
Method in brief: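 Read-out: peak over basal Fluo-4 fluorescence, kinetic at 1 Hz for 4 min after EC80 carbachol (100 nM final). Rat M1-CHO cells, dye loaded 1 h at 37C, compound added 10 min before agonist.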

[19] = molecular target: Cytochrome P450 2D6 (Homo sapiens) (UniProt P10635); assay: qHTS Assay for Inhibitors and Substrates of Cytochrome P450 2D6 (AID 891);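 note: luciferin methyl ether substrate demethylated by CYP2D6 with NADPH regeneration; nearly all actives have a fitted effect of over 60% in size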
Method in brief: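 Luminescent read-out of luciferin formed by 5 nM human CYP2D6 demethylating 30 uM Luciferin-ME EGE (Km level) over 60 min at room temperature after NADPH regeneration addition. Data normalized to full inhibition by 1.43 uM quinidine.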

Chain of Cytochrome P450 1A2 (Homo sapiens) (P05177 whole entry, looked up): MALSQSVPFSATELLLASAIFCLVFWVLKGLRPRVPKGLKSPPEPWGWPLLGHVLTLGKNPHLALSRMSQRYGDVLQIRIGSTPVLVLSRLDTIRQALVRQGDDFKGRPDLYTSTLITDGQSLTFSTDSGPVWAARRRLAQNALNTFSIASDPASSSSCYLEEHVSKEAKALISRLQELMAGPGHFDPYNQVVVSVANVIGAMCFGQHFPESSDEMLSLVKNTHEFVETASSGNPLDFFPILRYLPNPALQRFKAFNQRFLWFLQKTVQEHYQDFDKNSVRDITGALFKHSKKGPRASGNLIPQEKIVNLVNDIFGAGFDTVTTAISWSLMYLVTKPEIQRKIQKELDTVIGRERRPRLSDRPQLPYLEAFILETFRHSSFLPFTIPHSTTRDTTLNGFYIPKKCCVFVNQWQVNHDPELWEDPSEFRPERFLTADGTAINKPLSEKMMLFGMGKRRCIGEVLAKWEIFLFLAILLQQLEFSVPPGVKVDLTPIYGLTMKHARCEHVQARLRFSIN
Chain of Cytochrome P450 3A4 (Homo sapiens) (P08684 whole entry, looked up): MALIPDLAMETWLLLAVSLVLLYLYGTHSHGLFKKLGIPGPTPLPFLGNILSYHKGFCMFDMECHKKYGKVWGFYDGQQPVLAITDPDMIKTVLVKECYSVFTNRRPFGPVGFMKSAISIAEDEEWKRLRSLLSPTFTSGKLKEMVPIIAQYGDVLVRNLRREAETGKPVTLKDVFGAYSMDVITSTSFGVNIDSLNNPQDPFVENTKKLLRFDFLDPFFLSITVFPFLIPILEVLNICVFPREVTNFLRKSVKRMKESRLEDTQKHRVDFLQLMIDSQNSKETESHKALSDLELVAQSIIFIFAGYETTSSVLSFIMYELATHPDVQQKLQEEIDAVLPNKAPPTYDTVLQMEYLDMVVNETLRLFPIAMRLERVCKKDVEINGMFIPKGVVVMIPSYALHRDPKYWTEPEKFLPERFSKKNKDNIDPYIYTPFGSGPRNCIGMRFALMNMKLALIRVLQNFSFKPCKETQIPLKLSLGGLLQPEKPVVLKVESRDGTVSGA
Chain of Cytochrome P450 2C19 (Homo sapiens) (P33261 whole entry, looked up): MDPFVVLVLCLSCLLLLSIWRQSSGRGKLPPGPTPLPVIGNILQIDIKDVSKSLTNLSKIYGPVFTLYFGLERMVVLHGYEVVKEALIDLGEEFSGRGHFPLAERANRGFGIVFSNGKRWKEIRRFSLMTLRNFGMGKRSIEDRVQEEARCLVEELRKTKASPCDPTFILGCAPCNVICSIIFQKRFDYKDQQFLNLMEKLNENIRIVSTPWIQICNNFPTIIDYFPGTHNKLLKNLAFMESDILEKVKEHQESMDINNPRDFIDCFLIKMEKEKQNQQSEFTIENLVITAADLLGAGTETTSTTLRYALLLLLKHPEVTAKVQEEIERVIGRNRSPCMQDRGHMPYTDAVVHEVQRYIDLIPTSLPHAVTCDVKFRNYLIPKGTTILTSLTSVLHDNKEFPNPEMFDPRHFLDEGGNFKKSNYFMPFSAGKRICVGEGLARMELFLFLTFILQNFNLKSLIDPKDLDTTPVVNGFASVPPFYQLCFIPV
Chain of Muscarinic acetylcholine receptor M1 (Rattus norvegicus) (P08482 whole entry, looked up): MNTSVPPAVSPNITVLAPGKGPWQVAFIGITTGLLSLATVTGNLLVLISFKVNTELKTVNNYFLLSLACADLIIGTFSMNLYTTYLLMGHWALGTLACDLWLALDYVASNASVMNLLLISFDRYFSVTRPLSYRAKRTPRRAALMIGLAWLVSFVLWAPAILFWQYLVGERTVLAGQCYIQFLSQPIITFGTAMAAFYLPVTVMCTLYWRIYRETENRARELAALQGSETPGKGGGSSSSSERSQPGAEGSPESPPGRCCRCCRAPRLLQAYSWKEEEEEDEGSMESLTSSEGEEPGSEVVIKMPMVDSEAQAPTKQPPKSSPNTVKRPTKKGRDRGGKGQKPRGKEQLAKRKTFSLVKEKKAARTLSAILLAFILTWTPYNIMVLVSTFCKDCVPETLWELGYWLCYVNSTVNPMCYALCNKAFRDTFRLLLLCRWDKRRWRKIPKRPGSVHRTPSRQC
Chain of Alpha-galactosidase A (Homo sapiens) (P06280 whole entry, looked up): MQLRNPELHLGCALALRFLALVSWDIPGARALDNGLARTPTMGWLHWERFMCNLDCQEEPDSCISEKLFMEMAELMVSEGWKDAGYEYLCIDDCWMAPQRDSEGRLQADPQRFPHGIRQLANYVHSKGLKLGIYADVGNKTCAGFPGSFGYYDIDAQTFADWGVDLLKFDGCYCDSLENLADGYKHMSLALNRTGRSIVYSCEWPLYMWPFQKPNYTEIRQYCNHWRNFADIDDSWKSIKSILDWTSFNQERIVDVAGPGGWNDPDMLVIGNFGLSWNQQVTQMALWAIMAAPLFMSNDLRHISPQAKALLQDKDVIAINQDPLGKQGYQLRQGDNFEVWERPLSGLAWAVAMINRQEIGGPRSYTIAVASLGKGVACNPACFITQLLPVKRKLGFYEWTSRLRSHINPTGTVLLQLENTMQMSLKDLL
Chain of Pyruvate kinase (Leishmania mexicana) (Q27686 2-499 E452W): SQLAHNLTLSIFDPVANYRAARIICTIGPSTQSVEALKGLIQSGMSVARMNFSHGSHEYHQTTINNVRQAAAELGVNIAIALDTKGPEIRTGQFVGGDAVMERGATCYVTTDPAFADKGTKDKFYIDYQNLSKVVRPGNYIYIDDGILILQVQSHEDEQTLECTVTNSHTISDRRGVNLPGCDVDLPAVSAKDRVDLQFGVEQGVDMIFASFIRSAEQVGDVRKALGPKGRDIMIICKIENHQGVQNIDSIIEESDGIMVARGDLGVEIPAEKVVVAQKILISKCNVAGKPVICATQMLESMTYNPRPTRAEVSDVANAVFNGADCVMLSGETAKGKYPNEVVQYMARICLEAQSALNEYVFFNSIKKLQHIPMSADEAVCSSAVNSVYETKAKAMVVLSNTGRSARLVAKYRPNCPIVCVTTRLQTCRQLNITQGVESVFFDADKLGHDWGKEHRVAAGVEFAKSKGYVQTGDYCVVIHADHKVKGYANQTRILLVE
Chain of 3',5'-cyclic-AMP phosphodiesterase 4B (Homo sapiens) (Q07343 whole entry, looked up): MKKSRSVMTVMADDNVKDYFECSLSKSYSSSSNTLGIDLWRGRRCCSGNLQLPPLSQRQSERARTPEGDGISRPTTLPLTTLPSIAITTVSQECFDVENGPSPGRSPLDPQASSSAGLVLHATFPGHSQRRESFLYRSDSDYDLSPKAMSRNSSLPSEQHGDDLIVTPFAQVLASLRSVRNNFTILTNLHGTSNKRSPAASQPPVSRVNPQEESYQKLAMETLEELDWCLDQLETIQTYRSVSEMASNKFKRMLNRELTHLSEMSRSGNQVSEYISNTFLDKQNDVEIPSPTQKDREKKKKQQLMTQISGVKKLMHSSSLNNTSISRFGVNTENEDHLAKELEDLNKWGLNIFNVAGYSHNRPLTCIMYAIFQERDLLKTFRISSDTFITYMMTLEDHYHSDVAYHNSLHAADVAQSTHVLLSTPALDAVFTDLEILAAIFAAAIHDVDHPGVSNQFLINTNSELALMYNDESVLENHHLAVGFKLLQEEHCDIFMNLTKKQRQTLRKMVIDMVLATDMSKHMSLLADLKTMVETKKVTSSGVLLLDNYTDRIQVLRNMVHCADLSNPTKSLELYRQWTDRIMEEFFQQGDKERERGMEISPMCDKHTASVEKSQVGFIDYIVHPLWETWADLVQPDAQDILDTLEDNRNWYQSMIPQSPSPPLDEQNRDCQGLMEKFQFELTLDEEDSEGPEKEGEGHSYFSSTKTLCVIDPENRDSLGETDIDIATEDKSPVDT
Chain of Pyruvate kinase PKM (Homo sapiens) (P14618 whole entry, looked up): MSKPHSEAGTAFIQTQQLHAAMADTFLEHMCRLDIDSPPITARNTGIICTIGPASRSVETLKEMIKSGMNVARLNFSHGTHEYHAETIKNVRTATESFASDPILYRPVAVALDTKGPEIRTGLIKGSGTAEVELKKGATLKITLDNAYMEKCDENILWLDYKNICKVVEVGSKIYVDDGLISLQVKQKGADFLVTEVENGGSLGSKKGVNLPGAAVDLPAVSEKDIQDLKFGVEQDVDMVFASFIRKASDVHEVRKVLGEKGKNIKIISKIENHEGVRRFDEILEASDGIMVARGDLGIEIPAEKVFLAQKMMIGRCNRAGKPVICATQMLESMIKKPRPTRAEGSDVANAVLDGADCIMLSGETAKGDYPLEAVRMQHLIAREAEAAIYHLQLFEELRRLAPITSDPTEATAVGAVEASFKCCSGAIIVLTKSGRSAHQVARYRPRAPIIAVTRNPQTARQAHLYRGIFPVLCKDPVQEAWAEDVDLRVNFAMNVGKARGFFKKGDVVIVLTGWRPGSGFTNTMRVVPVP
Chain of Glucocorticoid receptor (Homo sapiens) (P04150 whole entry, looked up, the tested form may be a part): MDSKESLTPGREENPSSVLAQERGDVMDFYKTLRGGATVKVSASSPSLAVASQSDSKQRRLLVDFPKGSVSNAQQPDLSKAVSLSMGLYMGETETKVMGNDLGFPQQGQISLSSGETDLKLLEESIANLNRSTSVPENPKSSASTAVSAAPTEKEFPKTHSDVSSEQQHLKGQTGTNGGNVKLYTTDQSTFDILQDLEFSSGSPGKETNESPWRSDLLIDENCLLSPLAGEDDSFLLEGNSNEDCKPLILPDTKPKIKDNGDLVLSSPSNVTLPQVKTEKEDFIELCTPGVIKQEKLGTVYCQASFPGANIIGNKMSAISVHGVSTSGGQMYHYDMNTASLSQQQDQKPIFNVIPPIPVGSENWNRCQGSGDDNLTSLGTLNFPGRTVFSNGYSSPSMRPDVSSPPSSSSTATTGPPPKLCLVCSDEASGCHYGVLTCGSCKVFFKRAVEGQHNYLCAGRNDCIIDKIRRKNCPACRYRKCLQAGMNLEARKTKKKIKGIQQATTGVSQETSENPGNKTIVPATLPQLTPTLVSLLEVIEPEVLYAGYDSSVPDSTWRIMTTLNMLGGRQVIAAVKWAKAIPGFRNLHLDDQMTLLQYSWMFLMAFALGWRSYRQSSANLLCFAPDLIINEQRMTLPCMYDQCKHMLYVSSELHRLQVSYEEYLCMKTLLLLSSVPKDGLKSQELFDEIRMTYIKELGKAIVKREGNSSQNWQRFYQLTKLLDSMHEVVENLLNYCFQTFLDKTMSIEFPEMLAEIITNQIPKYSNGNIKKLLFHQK

CCCCC/C=C\C[C@H](O)/C=C\c1cccc(C[C@H](O)CCCCO)n1
activity change, negative = inhibition [1]: -11.3% [at 38 µM]
Potency [2]: inactive
activity change, negative = inhibition [3]: -9.64% [at 38 µM]
activity, negative = inhibition [4]: 54.3% [at 38 µM]
Potency [5]: > 46 µM
Potency [6]: > 46 µM
Potency [7]: inactive
Potency [8]: inactive
outcome [9]: inactive
Potency [10]: inactive
outcome [11]: inactive
outcome [12]: inactive
outcome [13]: inactive
outcome [14]: inactive
Potency [15]: inactive

O=C(O)CCC(=O)N1CCC[C@H]1C(=O)O
activity change, negative = inhibition [1]: 14% [at 38 µM]
Potency [2]: inactive
activity change, negative = inhibition [3]: 7.11% [at 38 µM]
activity, negative = inhibition [4]: -28.5% [at 38 µM]
Potency [5]: > 46 µM
Potency [6]: > 46 µM
Potency [7]: inactive
Potency [8]: inactive
outcome [9]: inactive
Potency [16]: inactive
outcome [11]: inactive
Potency [17]: inactive
outcome [12]: inactive
outcome [13]: inactive
outcome [14]: inactive
Potency [15]: inactive

N.N.N.N.N.N.N.N.N.N.N.N.N.N.O.O.[Ru].[Ru].[Ru]
activity change, negative = inhibition [1]: 17.6% [at 38 µM]
Potency [2]: inactive
activity change, negative = inhibition [3]: -5.33% [at 38 µM]
activity, negative = inhibition [4]: -27% [at 38 µM]
Potency [5]: > 46 µM
Potency [6]: > 46 µM
Potency [7]: inactive
Potency [8]: inactive
outcome [9]: inactive
Potency [10]: inactive
outcome [11]: inactive
Potency [18]: inactive
Potency [17]: inactive
outcome [13]: inactive
outcome [14]: inactive
Potency [15]: inactive

NC[C@H](O)C1CCCCCCC1
activity change, negative = inhibition [1]: 3.98% [at 38 µM]
Potency [2]: inactive
activity change, negative = inhibition [3]: 4.63% [at 38 µM]
activity, negative = inhibition [4]: 14.7% [at 38 µM]
Potency [5]: > 46 µM
Potency [6]: > 46 µM
Potency [7]: inactive
Potency [8]: inactive
outcome [9]: inactive
outcome [11]: inactive
Potency [18]: inactive
Potency [17]: inactive
outcome [12]: inactive
outcome [13]: inactive
outcome [14]: inactive
Potency [15]: inactive

CCCCCCCCCCCCCCC/C=C\[C@H](O)[C@@H](NC(=O)CCCCCCCCCCCCC)OC (tested in a mixture with another compound)
activity change, negative = inhibition [1]: 15.5% [at 38 µM]
Potency [2]: inactive
activity change, negative = inhibition [3]: 13% [at 38 µM]
activity, negative = inhibition [4]: -20.2% [at 38 µM]
Potency [5]: > 46 µM
Potency [6]: > 46 µM
Potency [7]: inactive
Potency [8]: inactive
outcome [9]: inactive
outcome [11]: inactive
Potency [18]: inactive
Potency [17]: inactive
outcome [12]: inactive
outcome [13]: inactive
outcome [14]: inactive
Potency [15]: inactive

NC(N)=N[C@H](CCC(=O)O)C(=O)O
activity change, negative = inhibition [1]: -11% [at 38 µM]
Potency [2]: inactive
activity change, negative = inhibition [3]: -4.2% [at 38 µM]
activity, negative = inhibition [4]: 0.861% [at 38 µM]
Potency [5]: > 46 µM
Potency [6]: > 46 µM
Potency [7]: inactive
Potency [8]: inactive
outcome [9]: inactive
Potency [10]: inactive
outcome [11]: inactive
Potency [18]: inactive
Potency [17]: inactive
outcome [12]: inactive
outcome [13]: inactive
outcome [14]: inactive
Potency [15]: inactive

CSC(N)=NCCC[C@@H](N)C(=O)O
activity change, negative = inhibition [1]: 19.2% [at 38 µM]
Potency [2]: inactive
activity change, negative = inhibition [3]: 6.92% [at 38 µM]
activity, negative = inhibition [4]: 10.5% [at 38 µM]
Potency [5]: > 46 µM
Potency [6]: > 46 µM
Potency [7]: inactive
Potency [8]: inactive
outcome [9]: inactive
Potency [16]: inactive
Potency [17]: inactive
outcome [12]: inactive
outcome [13]: inactive
outcome [14]: inactive
Potency [15]: inactive

CC1=C(C(=O)O)N2C(=O)[C@@H](NC(=O)[C@@H](N)C3=CCC=CC3)[C@@H]2SC1
activity change, negative = inhibition [1]: 0.806% [at 38 µM]
Potency [2]: inactive
activity change, negative = inhibition [3]: 1.78% [at 38 µM]
activity, negative = inhibition [4]: -5.32% [at 38 µM]
Potency [5]: > 46 µM
Potency [6]: > 46 µM
Potency [7]: inactive
Potency [8]: inactive
outcome [9]: inactive
Potency [10]: inactive
Potency [19]: inactive
Potency [16]: inactive
outcome [11]: inactive
Potency [17]: inactive
outcome [12]: inactive
outcome [13]: inactive
outcome [14]: inactive
Potency [15]: inactive

C[C@H](O)[C@H](O)[C@@H]1CNc2nc(N)[nH]c(=O)c2N1
activity change, negative = inhibition [1]: 7.68% [at 38 µM]
Potency [2]: inactive
activity change, negative = inhibition [3]: 7.39% [at 38 µM]
activity, negative = inhibition [4]: 18.8% [at 38 µM]
Potency [5]: > 46 µM
Potency [6]: > 46 µM
Potency [7]: inactive
Potency [8]: inactive
outcome [9]: inactive
outcome [11]: inactive
Potency [18]: inactive
Potency [17]: inactive
outcome [12]: inactive
outcome [13]: inactive
outcome [14]: inactive
Potency [15]: inactive

OC[C@@H]1NC[C@@H](O)[C@@H](O)[C@H]1O
activity change, negative = inhibition [1]: 0.931% [at 38 µM]
Potency [2]: inactive
activity change, negative = inhibition [3]: 1.96% [at 38 µM]
activity, negative = inhibition [4]: -28.2% [at 38 µM]
Potency [5]: > 46 µM
Potency [6]: > 46 µM
Potency [7]: inactive
Potency [8]: inactive
outcome [9]: inactive
outcome [11]: inactive
Potency [18]: inactive
Potency [17]: inactive
outcome [12]: inactive
outcome [13]: inactive
outcome [14]: inactive
Potency [15]: 0.0794 µM (active)
